The whole screen tested about 48,000 compounds, of which about 13,000 (27%) showed an effect of 50% or more. The list shows a part of the results.
What follows are molecules tested on Wolbachia pipientis (assay: Anti-Wolbachia Cell-Based Screen). Details: 5 µM.
Format: functional
Design: scale not given: in the data most compounds retested in dose-response had high values
`CN1CCCC[C@@H]2[C@H]1[C@@H](c1ccccc1)CCN2C(=O)c1ccccc1` was tested, and the “Percent Effect” value was -7.424%.
In the case of `CN1CCO[C@@H]2CN(S(=O)(=O)c3ccccc3)C[C@@H]2C1.O=C(O)C(F)(F)F`, the “Percent Effect” value is reported as 98.27%.
For `CC(C)c1nnc(CN2CCC3(CC2)Nc2ccccc2NC3=O)o1`, the “Percent Effect” value was 8.635%.
In the case of `Cc1n[nH]c(C)c1CCC(=O)NCC1COc2ccccc2C1` (stereo not drawn), the “Percent Effect” value is reported as -6.3%.
For `CC(C)c1ccc(S(=O)(=O)Cc2nc(N)nc(N(C)C)n2)cc1`, the “Percent Effect” value was 13.19%.
`Cn1cc(CN2C[C@@H]3COC[C@]3(COc3ccc(C#N)cn3)C2)cn1` was tested, and the “Percent Effect” value was -1.317%.
For `CC(=O)c1cc(CC(=O)NCc2ccc(CN(C)C)cc2)cs1`, the “Percent Effect” value was -9.398%.
With `COCCN1CCCC(O)(CN2CCN(c3cnccn3)CC2)C1=O` (stereo not drawn) the “Percent Effect” value was -3.22%.
In the case of `CC(C)(O)c1cn(C2CCN(C(=O)CCc3ccncc3)CC2)nn1`, the “Percent Effect” value is reported as -4.68%.
For `CCc1n[nH]c(C2CN(C(=O)c3ccc4c(c3)CCC4)CCO2)n1` (stereo not drawn), the “Percent Effect” value was 79.95%.
In the case of `O=C(O)C(F)(F)F.c1coc(CN2CC[C@H]3O[C@@H](COCC4CC4)CC[C@H]32)c1`, the “Percent Effect” value is reported as 103.1%.
For `Cc1ccsc1CCNC(=O)C1(Oc2cccnc2C)CCNCC1`, the “Percent Effect” value was 14.81%.
With `COc1ccc(CNC(=O)Cc2csc(C(C)=O)c2)cc1` the “Percent Effect” value was 2.837%.
With `CC(C)c1nc(C2CCCN(C(=O)CS(=O)(=O)C(C)C)C2)no1` (stereo not drawn) the “Percent Effect” value was -11.89%.
`COc1ccc(OCCNCCn2cccn2)cc1` was tested, and the “Percent Effect” value was -1.614%.
In the case of `Cc1occc1C(=O)N1CC(C(=O)N2CCOCC2)C2(CCOCC2)C1` (stereo not drawn), the “Percent Effect” value is reported as -11.45%.
For `CCCc1nc(CNC(=O)Cc2cc(C)no2)cs1`, the “Percent Effect” value was -3.893%.
For `CC1c2ncc(Cn3cccn3)n2CCN1Cc1cccnc1.O=C(O)C(F)(F)F.O=C(O)C(F)(F)F` (stereo not drawn), the “Percent Effect” value was 97.64%.
With `CC(C)(CN)NS(=O)(=O)c1cccc(F)c1F.Cl` the “Percent Effect” value was -6.445%.
`COCCOc1ccc(NCc2cccc3cn[nH]c23)cn1` was tested, and the “Percent Effect” value was -20.32%.
For `Cn1cnc(S(=O)(=O)NCC(C)(O)c2ccc3c(c2)OCO3)c1` (stereo not drawn), the “Percent Effect” value was -0.9964%.
`CC(C)NC(=O)C1CN(C(=O)Nc2ccccc2)CC12CCOCC2` (stereo not drawn) was tested, and the “Percent Effect” value was 0.6544%.
With `O=C(Nc1cnn(CCN2CCOCC2)c1)c1ccccn1` the “Percent Effect” value was -4.684%.
`CN1CCOC[C@H]1c1nc(-c2ccc(F)cc2F)c[nH]1` was tested, and the “Percent Effect” value was 2.014%.
With `N#CC1(NC(=O)COC(=O)Cn2cccn2)CCCC1` the “Percent Effect” value was 0.9044%.
With `Cc1nnsc1C(=O)N1CCCC(n2nnc3cc(F)ccc32)C1` (stereo not drawn) the “Percent Effect” value was 86.87%.
`Cc1ccc(CN2C[C@H]3CN(CC4CCN(C)CC4)C(=O)[C@H]3C2)s1` was tested, and the “Percent Effect” value was -10.19%.
For `COc1cc(N2CC[C@@H]3O[C@H](C(=O)NCC4CC4)C[C@@H]32)ncn1`, the “Percent Effect” value was 97.06%.
In the case of `CN1[C@H](CN2CCCC2)C[C@@H]2CN(C(=O)Cc3ccsc3)CC[C@@H]21.O=C(O)C(F)(F)F.O=C(O)C(F)(F)F`, the “Percent Effect” value is reported as 88.77%.
`Cc1nc(C2CCCN(C(=O)c3ccc(OCC4CC4)cc3)C2)no1` (stereo not drawn) was tested, and the “Percent Effect” value was -3.23%.
With `O=C(NC1COC2(CCN(Cc3cccs3)CC2)C1)c1ccccn1.O=C(O)C(F)(F)F` (stereo not drawn) the “Percent Effect” value was -12.32%.
`O=C(O)C(F)(F)F.c1coc(CN2CCCn3c(nnc3Cn3cccc3)C2)c1` was tested, and the “Percent Effect” value was 110.6%.
`CCN(Cc1nc(C2CC2)no1)Cc1ccc(C#N)cc1F` was tested, and the “Percent Effect” value was -4.842%.
With `OCCOc1ccc(NCc2cccc3cccnc23)cn1` the “Percent Effect” value was -13.71%.
For `OC(CN1CCC(c2ccn[nH]2)CC1)c1cc(F)ccc1F` (stereo not drawn), the “Percent Effect” value was 116%.
`Cc1cc(NC(=O)Cn2nc(C)c(C#N)c2N)ccc1Br` was tested, and the “Percent Effect” value was -7.247%.
For `CC1CCN(C(=O)CCN2Cc3ccccc3C[C@H]2C(N)=O)C1` (stereo partly drawn), the “Percent Effect” value was -2.608%.
In the case of `Cc1cc(-c2nnn(CCNS(C)(=O)=O)n2)ccc1F`, the “Percent Effect” value is reported as -4.563%.
For `c1ccc(N2CCOCC3(CCCN(c4nccs4)C3)C2)nc1` (stereo not drawn), the “Percent Effect” value was 105.2%.
With `Cc1nc(CN2CCCN(C(=O)c3cccn3C)CC2)cs1` the “Percent Effect” value was -4.038%.
For `CN(Cc1cccnc1)C[C@@H]1OC[C@H]2CN(Cc3ccoc3)CC[C@H]21.O=C(O)C(F)(F)F.O=C(O)C(F)(F)F.O=C(O)C(F)(F)F`, the “Percent Effect” value was 6.292%.
For `O=C(COc1coc(CN2CCCC2)cc1=O)NCc1ccccc1Cl`, the “Percent Effect” value was 13.29%.
With `Cc1ccc(N2CC[C@H](OCC3CC3)[C@@H]2Cc2cccnc2)nn1.O=C(O)C(F)(F)F` the “Percent Effect” value was 91.78%.
`Cn1ccc(CN2CCC(Cc3ccccc3)CC2)cc1=O` was tested, and the “Percent Effect” value was 141.3%.
In the case of `CN(C)CCN(Cc1ccc(Cl)cc1)C(=O)c1ccncc1`, the “Percent Effect” value is reported as -4.798%.
In the case of `Cc1cc(C)n(CCNCc2cc(-c3ccc(F)cc3)c[nH]c2=O)n1`, the “Percent Effect” value is reported as 135.5%.
For `CC(C)(C)c1ncc(C(=O)NCCNc2ncccn2)s1`, the “Percent Effect” value was 108.5%.
`COCC1c2nnn(CC3CC3)c2CCN1C(=O)c1ccncn1` (stereo not drawn) was tested, and the “Percent Effect” value was -7.229%.
For `CNC(=O)COC1COC2(CCN(Cc3cccnc3OC)CC2)C1.O=C(O)C(F)(F)F` (stereo not drawn), the “Percent Effect” value was 91.78%.
`CS(=O)(=O)CCCNC(=O)Nc1sc2ccccc2c1Cl` was tested, and the “Percent Effect” value was -10.11%.
`COc1ccccc1CN1C(=O)O[C@@H]2CN(S(=O)(=O)N(C)C)C[C@@H]21` was tested, and the “Percent Effect” value was -2.255%.
With `CCC(=O)N1CCc2[nH]cnc2C12CCN(CC1CCOC1)CC2` (stereo not drawn) the “Percent Effect” value was -0.5236%.
In the case of `CCNc1cc2c(nn1)CCN(C(=O)C1COc3ccccc3C1)C2` (stereo not drawn), the “Percent Effect” value is reported as 3.402%.
`CCN(C)S(=O)(=O)N1CCCC1CC(=O)c1cccs1` (stereo not drawn) was tested, and the “Percent Effect” value was 13.08%.
For `CCC[C@@H]1CN(C(=O)c2cnc3ccccc3c2)C[C@H]1NS(C)(=O)=O`, the “Percent Effect” value was -44.49%.
With `CC(C)Cc1ncc2c(n1)CN(c1nccc(NC(C)C)n1)C2` the “Percent Effect” value was -6.813%.
In the case of `COC(=O)c1ccc(C(=O)NCc2ccco2)nc1`, the “Percent Effect” value is reported as -23.57%.
For `O=C(NS(=O)(=O)c1ccc(C2CCCCC2)cc1)C1COCCO1` (stereo not drawn), the “Percent Effect” value was -16.34%.
In the case of `CN(CCNc1ncc2c(n1)CCN2c1ccccc1)S(C)(=O)=O`, the “Percent Effect” value is reported as 7.395%.
In the case of `Cn1ncc2ccc(C3CCCN(Cc4cccs4)C3)nc21` (stereo not drawn), the “Percent Effect” value is reported as 161.9%.
With `CS(=O)(=O)N1CCC(n2nnn(-c3ccccc3)c2=O)CC1` the “Percent Effect” value was 113.8%.
For `CN(C)C(=O)c1ccc2c(c1)N(C)C(CC(=O)NCc1ncc[nH]1)CO2` (stereo not drawn), the “Percent Effect” value was -21.18%.
In the case of `Cc1nc(C)c(CC(=O)N2C[C@H]3CC[C@@H]2CN(C(=O)N(C)C)C3)c(=O)[nH]1`, the “Percent Effect” value is reported as -5.688%.
In the case of `CCn1cc(S(=O)(=O)N2CCCCCC2c2cc(C)no2)cn1` (stereo not drawn), the “Percent Effect” value is reported as 176.5%.
For `Cn1cnc2c1CCN(CCCc1ccccc1)C2`, the “Percent Effect” value was 0.7928%.
For `COc1cc(OC)cc(C(=O)N(C)Cc2nnc3ccccn23)c1`, the “Percent Effect” value was 132.8%.
For `COc1c(C2CCCN2C(=O)c2cnc(C)cn2)c(C)nn1C` (stereo not drawn), the “Percent Effect” value was 86.16%.
`Cc1nnc(N2CC[C@H](OCC3CC3)[C@@H](Cc3ccccc3)C2)s1.O=C(O)C(F)(F)F` was tested, and the “Percent Effect” value was -12.39%.
In the case of `CSc1ccccc1CN1C[C@H]2C(=O)N(CC3CC3)C[C@@]2(C(=O)O)C1`, the “Percent Effect” value is reported as 6.148%.
For `c1ccc(C(CC2CN(Cc3ncc[nH]3)CCO2)c2ccccc2)cc1` (stereo not drawn), the “Percent Effect” value was 116.4%.
With `CCCNC(=O)CN1CCN(Cc2csc(C(C)(C)C)n2)CC1` the “Percent Effect” value was -11.65%.
`CN(C)c1cccc(C(=O)N2C[C@H]3CC[C@@H]2CN(C(=O)C2CCC2)C3)c1` was tested, and the “Percent Effect” value was -25.57%.
In the case of `COCCOc1cc(C(=O)N2CC(C)c3ccccc32)ccn1` (stereo not drawn), the “Percent Effect” value is reported as -1.249%.
For `COCC1CN(c2ccc(Cl)cc2C#N)CCO1` (stereo not drawn), the “Percent Effect” value was -47.15%.
With `CCc1cnc(C)nc1NCc1nc(COC)no1` the “Percent Effect” value was 13.28%.
In the case of `CCc1ccc2c(C3CN(S(C)(=O)=O)C3)ncn2c1`, the “Percent Effect” value is reported as 15.67%.
`CN(C)C(=O)N1CCC(C(=O)N2CCOC(CC3CCCCC3)C2)CC1` (stereo not drawn) was tested, and the “Percent Effect” value was 1.077%.
`Cc1cc(C)n(CC(C)NCCn2nc(C)c(Cl)c2C)n1` (stereo not drawn) was tested, and the “Percent Effect” value was 9.985%.
For `CCC(CCO)NS(=O)(=O)c1ccc(Br)cn1` (stereo not drawn), the “Percent Effect” value was -13.92%.
For `C1CCN(CCOC2CCNCC2)C1`, the “Percent Effect” value was -3.216%.
For `Cc1cnc2c(c1)N(C(=O)c1ccc(=O)n(C)c1)CCO2`, the “Percent Effect” value was 10.48%.
`COC[C@H]1CCC[C@H]1Nc1ncnc2c1CCNCC2` was tested, and the “Percent Effect” value was 95.23%.
`Cn1cnc2c1CCN(Cc1csc(C3CCCCC3)n1)C2` was tested, and the “Percent Effect” value was 104.6%.
For `COCCN1C(=O)CC[C@]12CC[C@@H](NCc1cccc(C)n1)CC2.O=C(O)C(F)(F)F`, the “Percent Effect” value was -11.86%.
`O=C(O)C(F)(F)F.O=S(=O)(C1CC1)N1CC[C@H]2OCC[C@@]2(COc2ncccc2F)C1` was tested, and the “Percent Effect” value was -5.546%.
For `COCCN1CCOCC12CCN(c1nccs1)CC2.O=C(O)C(F)(F)F`, the “Percent Effect” value was 44.08%.
`CC(C)c1nccn1C(C)C(=O)N1CCN(S(C)(=O)=O)CC1` (stereo not drawn) was tested, and the “Percent Effect” value was 15.78%.
In the case of `Cc1nn(CN(CC(C)C)C2CC2)c(=O)c2noc(C)c12`, the “Percent Effect” value is reported as -9.201%.
`COc1cc(CC2CC(c3ccc4c(c3)OCO4)=NO2)cc2c1OCO2` (stereo not drawn) was tested, and the “Percent Effect” value was 92.75%.
For `OC1CCN(CCNc2ncc3c(n2)CCN3c2ccccc2)CC1`, the “Percent Effect” value was 0.6072%.
`Cc1ccccc1CCCN1C(=O)CC2(CCSC2)C1=O` (stereo not drawn) was tested, and the “Percent Effect” value was 0.3605%.
`N#Cc1cccc(C(=O)N2C[C@H](CO)C[C@H](CN3CCCC3)C2)c1` was tested, and the “Percent Effect” value was -1.985%.
For `Cc1cc(C)cc(CN2C[C@@H]3OCCN(CC(=O)N(C)C)[C@@H]3C2)c1.O=C(O)C(F)(F)F`, the “Percent Effect” value was 122.5%.
`O=C(O)C(F)(F)F.O=C([C@H]1C[C@H]2OCC[C@H]2N(C(=O)c2ccncc2)C1)N1CCCC1` was tested, and the “Percent Effect” value was -2.024%.
In the case of `CCC1=N[C@@]2(CC[C@@H]3CN(Cc4ccc(F)cc4)C[C@@H]32)C(=O)N1C.O=C(O)C(F)(F)F`, the “Percent Effect” value is reported as 103.7%.
With `COCCOc1ccnc(-c2noc([C@@H]3CCCN3C3CCC3)n2)c1` the “Percent Effect” value was -11.59%.
With `CCc1cnc(C)nc1NCCN1CCCC(C(N)=O)C1` (stereo not drawn) the “Percent Effect” value was 3.304%.
With `CC(C)N(C)S(=O)(=O)N1CCN(Cc2ccco2)CC1` the “Percent Effect” value was -10.02%.
For `COc1ncccc1NC(=O)N(CC(C)C)C1CC1`, the “Percent Effect” value was 114.6%.
For `Cc1nc(CC(=O)N2CCC(c3ccn4nccc4n3)CC2)cs1`, the “Percent Effect” value was 100.2%.
In the case of `Cc1nc2sccn2c1C(=O)N1CCc2c(nc(N)[nH]c2=O)C1`, the “Percent Effect” value is reported as -0.7078%.
For `COCC(=O)N1CCN(c2ncnc3cccc(F)c23)CC1`, the “Percent Effect” value was 0.7263%.
In the case of `CSCc1noc(CN2CC3(CCCC3)CC2=O)n1`, the “Percent Effect” value is reported as -12.65%.

Source: ChEMBL document CHEMBL3988442, “University of Dundee, Small-Polar-MMV Screening Library” (2021)
